Assay outcomes as filed in PubChem.
PfHsp90 set2: growth inhibition of PfHsp90-expressing yeast, primary screen, antimalarial PfHsp90 inhibitor project, S. cerevisiae, BacTiter-Glo luminescence, single point, set 2; BacTiter-Glo ATP, 48 h; yeast lacking PDR1 and PDR3 efflux regulators; inhibition, % at 9.4 µM; 0.32% of 310,000 active;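 active means every replicate shows inhibition above about 80%, whatever the replicate mean, limit read from the data; inconclusive means mean inhibition reaches the set limit but some replicate falls short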;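 further: 0% = DMSO neutral controls and 100% = 20 µM radicicol positive controls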
TIM10 inh: growth inhibitors of isogenic TIM10 control yeast, primary screen, counter-screen for tim10-1 yeast inhibitor project, luminescence, uHTS | S. cerevisiae TIM10 strain growth, BacTiter-Glo luminescence, 24 h | inhibition, % at 10 µM | 1.4% of 330,000 active;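 active means inhibition of 40% or more at the single tested concentration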;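 further: wild-type TIM10 isogenic control strain grown at permissive 25 °C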
SKKanGAS inh: S. pyogenes SKKanGAS growth inhibitors in kanamycin, primary screen, streptokinase expression inhibitor project, SKKanGAS strain, BacTiter-Glo luminescence | inhibition, % at 7.5 µM | 6 h | AID 1662, 2009 | 1.3% of 300,000 active;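 active means mean replicate score, as percent of positive control median, at least 50; inconclusive means mean below 50 but one replicate at or above 50; inactive means mean and every replicate below 50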;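 further: strain carries kanamycin resistance gene driven by streptokinase promoter and grows in 40 µg/ml kanamycin; loss of luminescence reflects streptokinase promoter inhibition or plain growth inhibition; 0% = median of DMSO wells and 100% = positive control at its reference dose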
NALP1 inh: NALP1 inflammasome inhibitors in reconstituted yeast, colorimetric, S. cerevisiae, triplicate retest | AID 2071, 2009 | 0.61% of 280,000 active | inhibition, % at 10 µM | S. cerevisiae NALP1/ASC/caspase-1 growth, X-gal OD620, 72 h; in the data active means inhibition mostly above about 24%, no sharp cut-off; inactive means mostly below about 32%
tim23-1 inh: growth inhibitors of tim23-1 mutant yeast, primary screen, luminescence, uHTS; S. cerevisiae tim23-1 growth, BacTiter-Glo luminescence, 24 h; inhibition, % at 20 µM; 1.3% of 330,000 active; AID 463212, 2010;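 active means growth inhibition of the mutant yeast at or above 50%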;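 further: temperature-sensitive mutant grown at 25 °C; plate controls were DMSO-treated mutant yeast for no effect and medium wells lacking yeast for full effect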
tim10-1 inh: growth inhibitors of tim10-1 mutant yeast, primary screen, luminescence, uHTS | S. cerevisiae tim10-1 ts strain growth, BacTiter-Glo, 24 h | inhibition, % at 20 µM | 2.2% of 330,000 active;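 active means inhibition of at least 40%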;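 further: mutant grown at 25 °C; 0% = DMSO wells with yeast and 100% = wells holding no yeast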
TIM10 conf: growth inhibitors of wild-type TIM10 yeast, confirmation, counter-screen for tim10-1 synthetic lethality project, single concentration, luminescence, S. cerevisiae. inhibition, % at 10 µM. S. cerevisiae tim10 strain growth, BacTiter-Glo luminescence, 24 h. 63% of 4,600 active. shares compounds with TIM10 inh;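 active means inhibition of yeast growth at or above a set limit in either of two replicates at 10 µM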;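 further: this counterscreen used the strain with wild-type TIM10; 0% = yeast with DMSO and 100% = medium wells lacking yeast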
tim23-1 confirm: tim23-1 mutant yeast growth inhibitors, confirmation, luminescence, single concentration; S. cerevisiae tim23-1 growth, BacTiter-Glo luminescence, 24 h; shares compounds with tim23-1 inh; inhibition, % at 20 µM; 83% of 4,400 active; AID 463218, 2010;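 active means inhibition above about 39% in either of two replicate wells at 20 µM, limit read from the data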;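 further: temperature-sensitive tim23-1 mutant grown at 25 °C; 0% = DMSO wells with yeast and 100% = medium wells without yeast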
* = called active by the depositor; u = inconclusive; x = no result given. In the library only some 4.8% were active in any assay of this set; here they are far more common.

SMILES | PfHsp90 set2 | TIM10 inh | SKKanGAS inh | NALP1 inh | tim23-1 inh | tim10-1 inh | TIM10 conf | tim23-1 confirm
O=C1NC(=Nc2ccccc2)S/C1=C/c1cccs1 | -20.9 | 48.7* | 4.9 | 7.2 | 61.5* | 26.4 | 31.9* | 72.5*
COCCn1c(C)cc(C(=O)COc2ncnc3ccc(Br)cc23)c1C | 24.0 | 42.7* | -2.5 | -4.0 | 18.8 | 10.7 | 21.7 | x
CCS(=O)(=O)NCc1ccc2[nH]c3c(c2c1)CCCC3 | x | -2.8 | 23.5 | -3.0 | 7.4 | 22.8 | x | x
Cc1cc2cc(C=O)c(Cl)nc2cc1C | 7.3 | 44.5* | 1.0 | 3.4 | 64.2* | 34.3 | 28.1* | 80.6*
CCc1ccc(CN2CCCC(CNS(=O)(=O)c3ccc(OC)cc3)C2)cc1 (stereo unspecified) | 8.3 | -6.3 | 0.8 | 4.1 | 15.7 | 7.6 | x | x
CC(C)NC(=S)N/N=C/c1cc(Br)ccc1O | -40.8 | 55.5* | 61.5* | 37.1 | 55.1* | 39.1 | -9.7 | -5.6
CCN1CCN(S(=O)(=O)c2ccc(Cl)c(C(=O)N(C)CCOc3ccc(Cl)cc3)c2)CC1 | 14.5 | 6.2 | -3.5 | x | 13.4 | 18.4 | x | x
COc1cccc(CNC(=O)COc2cc3c(c4oc(=O)cc(C)c24)CCC(C)(C)O3)c1 | 3.4 | 9.7 | 11.2 | 2.0 | 16.5 | 25.8 | x | x
N/C(=N\OC(=O)c1cc(Cl)ccc1Cl)c1ccccn1 | -62.7 | 58.5* | -2.2 | 29.5 | 65.8* | 36.3 | 44.0* | 56.7*
Cc1ccc(-c2c(C#N)c(N)nc3c2CCCC3)o1 | -6.4 | 12.8 | -4.4 | 12.2 | 12.8 | 8.6 | x | x
CNc1nc(C)nc(N/N=C/c2ccccc2)n1 | -37.7 | 2.8 | 20.3 | 17.4 | 6.7 | -10.4 | x | x
CC(=O)OCCc1[nH]c2ccccc2c1C | -17.9 | -2.0 | 8.1 | 8.5 | -1.7 | -4.7 | x | x
NC(=O)c1ccc(NC(=O)COC(=O)c2cc(S(=O)(=O)N3CCOCC3)ccc2N2CCCCC2)cc1 | -13.6 | -2.5 | -7.3 | -4.6 | 12.9 | 2.4 | x | x
CCNc1nc(N)nc(-c2cc(Cl)ccc2O)n1 | 52.3 | 50.5* | -7.8 | 34.2 | 55.9* | 34.1 | -9.1 | 37.2
CNc1cc(C)nc(-n2nc(C)cc2C)n1 | -2.0 | -1.2 | 17.6 | 11.6 | 30.7 | -0.8 | x | x
O=C(/C=C/Sc1ccccc1)c1ccccc1 | -50.0 | 59.2* | 10.1 | 5.8 | 66.5* | 21.5 | 64.8* | 80.8*
Cc1cccc(OCC(O)CN2CCN(c3ccccn3)CC2)c1C (stereo unspecified) | -28.7 | 97.6* | -5.5 | -1.0 | -6.0 | -6.4 | 1.2 | x
C=CCn1c(CCCNC(=O)CCC)nc2ccccc21 | 11.6 | 7.2 | 7.0 | -3.4 | -4.2 | 5.2 | x | x
CCCCN1C(C)=CC(=C2C(=O)c3ccccc3C2=O)C=C1C | 39.4 | -12.4 | 6.9 | 7.3 | -15.8 | -29.0 | x | x
O=C(N/N=C/C(Br)=C/c1ccccc1)c1cccs1 | 26.3 | 41.5* | -2.8 | 3.9 | 61.1* | 20.5 | 27.9 | 76.2*
CC(C)c1c(C(=O)N/N=C/c2ccc(OCc3ccccc3)cc2)nnn1-c1nonc1N | -10.2 | 9.8 | 8.0 | 6.7 | 9.7 | 11.5 | x | x
O=C1C=C(Nc2ccc(Cl)cc2)CC(c2ccc(Cl)cc2)C1 (stereo unspecified) | x | 42.3* | 10.7 | -0.1 | 28.0 | 26.1 | 22.4 | x
CCOC(=O)N1CCN(C(=O)c2c(Cl)cnn2C)CC1 | -8.2 | 8.8 | -0.1 | 6.1 | 18.6 | 10.3 | x | x
N/C(CC1CC1(Cl)Cl)=N\OC(=O)c1ccccc1 (stereo unspecified) | -5.9 | 52.0* | 14.8 | -6.2 | 79.5* | 35.1 | 66.3* | 73.2*
CCCOC(=O)c1ccc(NC(=O)c2ccoc2C)cc1 | 21.8 | -2.1 | 4.8 | 30.3 | 10.4 | -0.5 | x | x
SMILES | PfHsp90 set2 | TIM10 inh | SKKanGAS inh | NALP1 inh | tim23-1 inh | tim10-1 inh | TIM10 conf | tim23-1 confirm
CC1CCN(S(=O)(=O)c2cccc(C(=O)NC3CCCCC3)c2)CC1 | 20.4 | 3.2 | -1.2 | -6.9 | 26.8 | 31.0 | x | x
CC(C)=CC(=O)OCC(=O)Nc1ccc(F)cc1Cl | -3.1 | 6.7 | 4.8 | 5.5 | 13.9 | 6.1 | x | x
N#CC(C(=O)Nc1cccc(Cl)c1)=C1Nc2ccccc2N1 | -10.4 | -0.7 | -1.8 | 25.2 | -16.8 | 15.4 | x | x
O=C(CNC(=S)NC(=O)c1cccs1)c1ccccc1 | 16.8 | 44.2* | -1.4 | 15.1 | 62.7* | 37.0 | -21.1 | 67.0*
Cc1cccc2cc(/C=C/C(=O)c3ccco3)c(Cl)nc12 | x | 43.3* | -15.2 | x | 50.2* | 30.0 | 9.6 | 52.3*
CCCOc1cccc(C(=O)NC(=S)Nc2cccc(C(F)(F)F)c2)c1 | -8.1 | 41.1* | -6.4 | 0.4 | 22.7 | 17.4 | 16.9 | x
CN1CCN(C(=O)/C(=C/c2ccco2)NC(=O)c2ccccc2)CC1 | -3.9 | 6.0 | -5.1 | 12.9 | 6.4 | -11.5 | x | x
O=C(CN1C(=O)c2ccccc2S1(=O)=O)Nc1ccon1 | x | 11.5 | -10.8 | x | -7.0 | 12.3 | x | x
Cc1cc([N+](=O)[O-])cc(/C=N\NC(=O)C2COc3ccccc3O2)c1O (stereo unspecified) | -15.9 | 44.6* | 105.6* | -19.4 | 67.1* | 14.4 | 36.5* | 70.5*
Cc1cccc(/C(N)=N/OC(=O)c2ccc(Cl)cc2Cl)c1 | -3.3 | 85.5* | -13.4 | 51.8 | 65.9* | 1.5 | 87.6* | 39.8*
COc1cc(C(=S)N2CCOCC2)cc(OC)c1OC(=O)Cc1ccc(F)cc1 | x | 17.8 | -5.2 | 26.4 | 24.7 | 25.8 | x | x
Cc1ccc(-c2nnc(N3CCN(c4ccccn4)CC3)c3ccccc23)cc1 | -8.8 | 48.2* | 27.3 | 5.7 | 65.3* | 37.5 | -21.8 | 72.0*
COC(=O)c1ccc(NC2=C(Cl)C(=O)OC2OC(=O)c2ccccc2)cc1 (stereo unspecified) | -33.2 | 41.0* | -10.5 | 16.6 | 50.3* | 35.6 | 24.9 | 42.8*
Cc1ccsc1CN(C)C(=O)CN1C(=O)NC2(CCCc3ccccc32)C1=O (stereo unspecified) | -7.5 | 95.6* | x | x | -6.5 | 11.0 | -2.3 | x
CC(NC(=O)c1ccc(Cl)c(S(=O)(=O)N2CCCCCC2)c1)c1cccnc1 (stereo unspecified) | 3.0 | -12.1 | x | x | 2.3 | -12.6 | x | x
